# Screens (PubChem)
# Sampled rows, rich in hits. Any-hit rate of the full collection: about 4.6%.
# tim23-1 inh = growth inhibitors of tim23-1 mutant yeast, primary screen, luminescence, uHTS. inhibition, % at 20 µM. S. cerevisiae tim23-1 growth, BacTiter-Glo luminescence, 24 h. 1.3% of 330,000 active;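 active means growth inhibition of the mutant yeast at or above 50%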;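 further: temperature-sensitive mutant grown at 25 °C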
# V-ATPase pHluor = regulators of yeast V-ATPase proton pumping, primary screen, pHLuorin cytosolic pH fluorescence; S. cerevisiae; response, % at 10 µM; 0.37% of 350,000 active; in the data active means response mostly above about 7.3%, no sharp cut-off; inactive means mostly below about 5.4%; further: actives read high
# PfHsp90 set2 = growth inhibition of PfHsp90-expressing yeast, primary screen, antimalarial PfHsp90 inhibitor project, S. cerevisiae, BacTiter-Glo luminescence, single point, set 2; BacTiter-Glo ATP, 48 h; yeast lacking PDR1 and PDR3 efflux regulators; inhibition, % at 9.4 µM; 0.32% of 310,000 active; AID 504621, 2011;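 active means every replicate shows inhibition above about 80%, whatever the replicate mean, limit read from the data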
# SKKanGAS inh = S. pyogenes SKKanGAS growth inhibitors in kanamycin, primary screen, streptokinase expression inhibitor project, SKKanGAS strain, BacTiter-Glo luminescence; 6 h; inhibition, % at 7.5 µM; 1.3% of 300,000 active; AID 1662, 2009;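 active means mean replicate score, as percent of positive control median, at least 50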;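 further: strain carries kanamycin resistance gene driven by streptokinase promoter and grows in 40 µg/ml kanamycin; loss of luminescence reflects streptokinase promoter inhibition or plain growth inhibition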
# TIM10 inh = growth inhibitors of isogenic TIM10 control yeast, primary screen, counter-screen for tim10-1 yeast inhibitor project, luminescence, uHTS; S. cerevisiae TIM10 strain growth, BacTiter-Glo luminescence, 24 h; inhibition, % at 10 µM; 1.4% of 330,000 active; AID 463195, 2010;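 active means inhibition of 40% or more at the single tested concentration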;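 further: wild-type TIM10 isogenic control strain grown at permissive 25 °C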
# tim10-1 inh = growth inhibitors of tim10-1 mutant yeast, primary screen, luminescence, uHTS | 2.2% of 330,000 active | AID 463190, 2010 | S. cerevisiae tim10-1 ts strain growth, BacTiter-Glo, 24 h | inhibition, % at 20 µM;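 active means inhibition of at least 40%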;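 further: mutant grown at 25 °C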
# tim10-1 confirm = growth inhibitors of tim10-1 mutant yeast, confirmation, single concentration, luminescence, S. cerevisiae; AID 463213, 2010; S. cerevisiae tim10-1 ts strain growth, BacTiter-Glo, 24 h; inhibition, % at 20 µM; shares compounds with tim10-1 inh; 56% of 7,400 active;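 active means inhibition of yeast growth at or above a set limit in either of two repeat tests at 20 µM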;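 further: tim10-1 mutant grown at permissive 25 °C to find synthetic lethal compounds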
# TIM10 conf = growth inhibitors of wild-type TIM10 yeast, confirmation, counter-screen for tim10-1 synthetic lethality project, single concentration, luminescence, S. cerevisiae; shares compounds with TIM10 inh; S. cerevisiae tim10 strain growth, BacTiter-Glo luminescence, 24 h; inhibition, % at 10 µM; 63% of 4,600 active; AID 463215, 2010;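 active means inhibition of yeast growth at or above a set limit in either of two replicates at 10 µM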; further: this counterscreen used the strain with wild-type TIM10
# tim23-1 conf = tim23-1 mutant yeast growth inhibitors, confirmation, luminescence, single concentration | shares compounds with tim23-1 inh | S. cerevisiae tim23-1 growth, BacTiter-Glo luminescence, 24 h | inhibition, % at 20 µM | 83% of 4,400 active | AID 463218, 2010;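 active means inhibition above about 39% in either of two replicate wells at 20 µM, limit read from the data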;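 further: temperature-sensitive tim23-1 mutant grown at 25 °C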
# VATPase regulator = yeast V-ATPase proton pumping modulators, confirmation, S. cerevisiae, pH-sensitive GFP, second cherry-pick. response, % at 10 µM. S. cerevisiae pHLuorin cytosolic pH, V-ATPase proton transport. shares compounds with V-ATPase pHluor. 2% of 980 active. AID 602197, 2012; in the data active means response above about 24%
# Hits are given with their value; i = inactive; nt = not tested or not shown.
SMILES,tim23-1 inh,V-ATPase pHluor,PfHsp90 set2,SKKanGAS inh,TIM10 inh,tim10-1 inh,tim10-1 confirm,TIM10 conf,others
Cc1nc2c(C(=O)NCCC(C)C)c[nH]n2c(=O)c1Cl,i,i,i,i,i,i,nt,nt,
CC1(c2ccc(C#N)cc2)NC(=O)N(CC(=O)Nc2cc(S(=O)(=O)N3CCOCC3)ccc2Cl)C1=O (stereo not drawn),i,i,i,i,i,i,nt,nt,
CCOc1ccccc1Nc1nc(-c2sc(C)nc2C)cs1,i,8.3,i,i,i,47,i,nt,VATPase regulator=i
O=c1c2c(-c3cccs3)csc2ncn1-c1ccc(Br)cc1,59.3,i,nt,i,i,41.9,35.4,nt,tim23-1 conf=47.5
COc1ccc(OCC(=O)NNC(=O)C(=O)Nc2cc(OC)ccc2OC)cc1,i,i,i,i,i,i,nt,nt,
CC(C)(C)c1nn(-c2ccccc2)c2[nH]c(=O)c(CNc3ccc4c(c3)OCCO4)cc12,82.9,i,121.0,i,56.3,67.8,64.8,43.5,tim23-1 conf=82.9
Cc1c(Cl)cccc1N=Cc1ccc([N+](=O)[O-])s1,64.9,20.3,112.2,i,83.5,67.3,61.1,65.3,tim23-1 conf=76.0
Cc1ccc(C(=O)Nc2cccc3ccccc23)o1,i,i,nt,i,i,i,nt,nt,
O=S1(=O)C=C(Sc2nnc(-c3ccccc3)o2)c2ccccc21,57,17,111,i,91,94,92,91,tim23-1 conf=85;VATPase regulator=26
O=C(CCN1C(=O)C2C3CCC(C3)C2C1=O)Nc1ccc(F)cc1 (stereo not drawn),i,i,i,i,i,i,nt,nt,
CCN=c1sc(C(=O)NCCc2ccccc2)cc(=O)n1CC,66,i,i,i,43,51,48,i,tim23-1 conf=52
O=C(NCC(c1ccco1)N1CCN(c2ccccc2F)CC1)OCc1ccccc1 (stereo not drawn),i,i,i,i,i,i,nt,nt,
O=C(NCc1nnnn1-c1ccc(F)cc1)c1ccc([N+](=O)[O-])o1,i,i,nt,i,i,i,nt,nt,
O=C(NNC(=O)C1CCCC1)c1cc([N+](=O)[O-])cc([N+](=O)[O-])c1,i,i,i,nt,i,i,nt,nt,
CC(=O)C1=C(C)NC(SCC(=O)c2ccc(Cl)cc2Cl)=C(C#N)C1c1ccco1 (stereo not drawn),52.8,i,i,i,i,54.9,42.5,nt,tim23-1 conf=49.7
Cc1ccc(NC(=O)CS(=O)Cc2nc(-c3ccc(C)cc3)oc2C)cc1 (stereo not drawn),i,11,i,i,i,40,i,nt,VATPase regulator=i
N#C/C(=C\c1cc(Cl)cc(Cl)c1O)C(=O)NC1CCCCC1,54,15,i,i,i,49,i,nt,tim23-1 conf=58;VATPase regulator=i
CCN/N=C(\Cc1nc2ccccc2[nH]1)c1ccccc1,i,i,i,i,i,i,nt,nt,
Cc1ccc(O)c(NC(=O)C2CC(c3c(F)cccc3Cl)=NO2)c1 (stereo not drawn),54,i,i,i,i,44,i,nt,tim23-1 conf=60
CCOC(=O)N=Nc1c2ccccc2c2nc3no[nH]c3nc12,55,22,108,i,86,76,81,96,tim23-1 conf=81;VATPase regulator=118
Cc1cccc(C(=O)N/N=C/c2cc(Br)c(Br)o2)c1,60,i,i,i,45,41,i,i,tim23-1 conf=76
S=C(NCc1ccco1)Nc1ccc(Oc2ccc(Cl)cc2)cc1,62.6,i,i,i,i,46.3,60.1,nt,tim23-1 conf=75.6
CCOC(=O)C1=C(Cc2ccc(F)cc2)C(=O)c2ccccc2C1=O,65.7,i,i,i,63.7,56.6,67.5,56.8,tim23-1 conf=70.9
Cc1cccc2nc(-c3cccnc3)c(NCCC(C)C)n12,i,12,i,i,i,46,40,nt,VATPase regulator=i
Cc1cc(C)c2[nH]c(C(=O)Nc3ccc(F)cc3Br)cc2c1,i,i,i,i,i,i,nt,nt,
SMILES,tim23-1 inh,V-ATPase pHluor,PfHsp90 set2,SKKanGAS inh,TIM10 inh,tim10-1 inh,tim10-1 confirm,TIM10 conf,others
Cc1cccc(/C(N)=N/OC(=O)N2c3ccccc3Sc3ccccc32)c1,59.8,i,i,i,83.3,65.3,52.3,i,tim23-1 conf=44.7
C/C(=C\c1ccccc1F)C(=O)c1c(C)cc(C)[nH]c1=O,i,i,i,i,i,i,nt,nt,
Cc1cccc(NC(=O)Cc2coc3ccc4ccccc4c23)n1,50.9,i,i,i,i,45.8,35.9,nt,tim23-1 conf=56.0
CC(=O)NC1Sc2ccccc2N=C1c1ccccc1 (stereo not drawn),73.1,i,i,i,42.0,42.8,53.6,56.5,tim23-1 conf=79.0
COC(=O)COc1ccc(-c2ccc(F)cc2)cc1C=O,i,6.2,i,i,74,62,65,80,VATPase regulator=i
CC(C)c1ccc(NC(=O)/C(C#N)=C/c2ccncc2)cc1,78,13,i,i,i,54,i,nt,tim23-1 conf=55;VATPase regulator=i
CCOc1ccc(NC(=S)N(C)C)cc1,i,i,i,i,i,i,nt,nt,
O=[N+]([O-])c1ccccc1-c1cc(-c2cc(Cl)ccc2O)n[nH]1,nt,i,i,i,nt,nt,nt,nt,
COc1ccccc1-n1c(SCC(=O)Nc2cccc3ccccc23)nc(O)cc1=O,i,i,i,i,i,i,nt,nt,
COC(=O)c1ccc(C)c(NC(=O)c2ccc(Cn3cc([N+](=O)[O-])cn3)o2)c1,i,i,i,i,i,i,nt,nt,
O=c1oc2cc(O)c(Cl)cc2c2ccccc12,i,i,i,i,i,i,nt,nt,
CCCC[n+]1c2ccccc2cc2ccccc21,65.0,i,i,i,73.9,71.3,70.4,69.3,tim23-1 conf=64.0
COc1cccc(S(=O)(=O)N(C)C[C@H]2OCc3cnnn3CCCC(=O)N([C@H](C)CO)C[C@H]2C)c1,nt,i,nt,nt,nt,nt,nt,nt,
COc1ccc(CC(=O)Nn2c(-c3ccccc3)nc3ccccc3c2=O)cc1,i,i,i,i,i,i,nt,nt,
O=C(NC1=NCCS1)c1cccc(F)c1,i,i,nt,i,i,i,nt,nt,VATPase regulator=i
CC(=O)c1ccc(-c2ccc(C(=O)Nc3nc(C)c(C(C)=O)s3)o2)cc1,i,i,i,nt,i,i,nt,nt,
COCCn1ccc2c(OCC(=O)NCc3ccc(C)cc3)cccc2c1=O,i,i,nt,i,i,i,nt,nt,
